Compounds with a hit are over-represented: about 6.7% of the library has one in this group of screens.
C diff growth – C. difficile growth inhibitors, primary screen, HTS. Clostridium difficile clinical isolate growth, OD600, 24 h; hits give low values. growth activity, negative = inhibition, % at 16 µg/mL (by protocol). actives 0.25% (n = 86,000). AID 1259249, 2017;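 active = mean growth activity at or below -80% and every replicate also at or below -80%; inconclusive = mean at or below -80% but some replicate above -80%; inactive = mean growth activity above -80%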;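 also: 0% = DMSO wells and -100% = levofloxacin 16 µg/mL wells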
T cruzi growth-1 – T. cruzi intracellular proliferation inhibitors, primary screen, cell-based, beta-gal Tulahuen parasites, NIH3T3 host, luminescence. T. cruzi beta-gal in NIH3T3, GalScreen luminescence, 90 h. inhibition, % at 8.34 µM. actives 5.9% (n = 77,000);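 active = mean inhibition above about 93%, with at least 55% of replicates each passing it, limit read from the data, passing the limit was not always enough; inconclusive = only one of those two conditions holds; inactive = neither condition holds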
Pf Dd2 growth – P. falciparum Dd2 growth inhibitors, primary screen, SYBR Green fluorescence, single dose replicates. 72 h; hits give low values. activity change, % at 10 µM. actives 2.3% (n = 94,000). AID 1159554, 2015; in the data active = activity change below about -80%; inconclusive = no clear call, values can overlap the other calls
T cruzi growth-2 – T. cruzi intracellular proliferation inhibitors, confirmation, cell-based, NIH3T3 host, beta-gal parasite, luminescence, cherry-pick; shares compounds with T cruzi growth-1; T. cruzi beta-gal in NIH3T3, GalScreen luminescence, 90 h; inhibition, % at 8.35 µM; actives 72% (n = 5,600); AID 651739, 2012;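 active = mean replicate inhibition above about 95% and at least 55% of replicates individually reaching it, limit read from the data; inconclusive = only one of the two criteria is met; inactive = neither criterion is met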
T cruzi growth-3 – inhibitors of intracellular T. cruzi replication, confirmation, NIH3T3 host cells, beta-gal parasites, cherry-pick, set 2 | shares compounds with T cruzi growth-1 | T. cruzi beta-gal in NIH3T3, GalScreen luminescence, 90 h | inhibition, % at 2.09 µM | actives 21% (n = 5,600) | AID 651740, 2012;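 active = mean inhibition above about 95%, with at least 55% of replicates also reaching it, limit read from the data; inconclusive = meets just one of the two conditions; inactive = meets neither condition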;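 also: plate controls were neutral control median for no effect and positive control median for full effect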
NIH3T3 tox – cytotoxicity in mouse NIH/3T3 fibroblasts, confirmation, cytotoxicity control for T. cruzi proliferation inhibitor project, cell-based, cherry-pick, single point; shares compounds with T cruzi growth-1; NIH/3T3 viability, CellTiter-Glo ATP luminescence, 90 h; cytotoxicity (signal decrease), % at 8.35 µM; actives 14% (n = 5,600); AID 651742, 2012;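 active = mean signal decrease across replicates above about 35% based on untreated-well scatter, with enough replicates individually passing, limit read from the data; inconclusive = no rule stated though some were filed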;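 also: 0% = median of neutral control wells and 100% = median of positive control wells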
3T3 cytotox 2 – NIH/3T3 fibroblast cytotoxicity, confirmation, cytotoxicity control, cell-based, cherry-pick, single point, set 2 | inhibition, % at 24.9 µM | actives 56% (n = 5,600) | shares compounds with T cruzi growth-1 | NIH/3T3 viability, CellTiter-Glo ATP luminescence, 90 h;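 active = mean loss of cell viability signal at or above a set limit, and enough replicates individually reaching it; inconclusive = meets only the mean limit or only the replicate share; inactive = meets neither condition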;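 also: 0% = median of neutral control wells and 100% = median of positive control wells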
* marks the source's active call; other numbers are inactive results.

`N#C[C@H]1[C@@H](c2ccc(C#CC3CCCCC3)cc2)[C@@H](CO)N1S(=O)(=O)c1ccccc1` gave C diff growth -2.8, T cruzi growth-1 88.1 and Pf Dd2 growth inconclusive.
Screening O=C(O)[C@@H]1[C@@H](CO)[C@@H]2Cn3c(ccc(/C=C/c4ccccc4)c3=O)[C@@H]2N1C(=O)C1CCCC1 returned C diff growth -8.7 and Pf Dd2 growth -12.8.
O=S(=O)(c1ccccc1)N1C[C@H]2[C@@H](c3ccccc31)[C@@H](CO)N2Cc1ccc(F)cc1 was read as C diff growth 26.5, T cruzi growth-1 84.0 and Pf Dd2 growth 2.0.
Screening COc1cccc(NC(=O)N2C[C@H](O)COC[C@H]3O[C@@H](CC(=O)NC4CCCC4)CC[C@@H]32)c1 returned T cruzi growth-1 -1.9 and Pf Dd2 growth 8.0.
For COc1ccccc1-c1ccc2c(c1)[C@H]1[C@H](CCN1C(=O)C1CC1)[C@@H](CO)N2 the results were C diff growth -1.2, T cruzi growth-1 98.5*, Pf Dd2 growth 4.4, T cruzi growth-2 107.1*, T cruzi growth-3 87.7, NIH3T3 tox -7.2 and 3T3 cytotox 2 1.0.
`N#C[C@H]1[C@@H](c2ccc(C#Cc3cccc(F)c3)cc2)[C@@H](CO)N1C(=O)C1CC1` gave C diff growth 12.9, T cruzi growth-1 85.4 and Pf Dd2 growth -19.4.
For C[C@@H]1CN([C@@H](C)CO)S(=O)(=O)c2ccc(-c3ccccc3)cc2O[C@@H]1CN(C)Cc1ccccc1 the results were C diff growth 3.2, T cruzi growth-1 121.1*, Pf Dd2 growth -15.4, T cruzi growth-2 102.9*, T cruzi growth-3 105.7*, NIH3T3 tox 47.9* and 3T3 cytotox 2 104.8*.
CN(C)CC(=O)Nc1ccc2c(c1)[C@@H]1C[C@@H](CC(=O)NCCc3ccccc3)O[C@@H](CO)[C@@H]1O2 was read as C diff growth -1.2 and Pf Dd2 growth -1.2.
`C[C@H](CO)N1C[C@H](C)[C@H](CN(C)Cc2ccc(F)cc2)OCc2ccccc2-c2ccccc2C1=O` gave C diff growth 6.6, T cruzi growth-1 57.8 and Pf Dd2 growth -33.5.
CC(C)NC(=O)N(C)C[C@@H]1Oc2ccc(NC(=O)NC3CCCCC3)cc2C(=O)N([C@H](C)CO)C[C@@H]1C was read as C diff growth -7.3, T cruzi growth-1 -20.6 and Pf Dd2 growth 6.0.
Screening C[C@H](CO)N1C[C@H](C)[C@@H](CN(C)CC2CC2)Oc2ccc(NS(C)(=O)=O)cc2CC1=O returned C diff growth -3.5, T cruzi growth-1 -31.4 and Pf Dd2 growth 32.2.
C[C@@H]1CCCCO[C@@H](CN(C)Cc2ccc3c(c2)OCO3)[C@@H](C)CN([C@@H](C)CO)C(=O)c2cc(NC(=O)Nc3ccc(C(F)(F)F)cc3)ccc2O1 was read as C diff growth -36.8, T cruzi growth-1 inconclusive, Pf Dd2 growth -55.9, T cruzi growth-2 97.5*, T cruzi growth-3 113.7*, NIH3T3 tox inconclusive and 3T3 cytotox 2 56.5*.
Screening CCC(=O)N1CC[C@@H]2[C@H]1c1cc(-c3ccccc3F)ccc1N(C)[C@H]2CO returned C diff growth -2.6, T cruzi growth-1 91.5 and Pf Dd2 growth 28.3.
`CC(C)NC[C@H]1[C@@H](c2ccc(C3=CCCCC3)cc2)[C@@H](CO)N1C(=O)NC(C)C` gave C diff growth 50.7, T cruzi growth-1 inconclusive, Pf Dd2 growth -34.5, T cruzi growth-2 101.7*, T cruzi growth-3 56.3, NIH3T3 tox 38.8* and 3T3 cytotox 2 103.7*.
Screening CCCC#Cc1cnc2c(c1)C(=O)N([C@@H](C)CO)C[C@@H](C)[C@H](CN(C)C(=O)c1ccc(F)cc1)O2 returned C diff growth -7.0, T cruzi growth-1 49.8 and Pf Dd2 growth -57.5.
For COCC(=O)N1C[C@H](C)[C@@H](OC)CN(C)C(=O)c2cc(NC(=O)NC(C)C)ccc2OC[C@H]1C the results were T cruzi growth-1 45.0 and Pf Dd2 growth 23.8.
`COCc1cn(CC[C@H]2CC[C@@H](NC(=O)Nc3ccc(F)cc3)[C@H](CO)O2)nn1` gave C diff growth -1.8, T cruzi growth-1 31.3 and Pf Dd2 growth 0.8.
`CC(=O)N(C)C[C@H]1Oc2cc(C#CC3CCCC3)ccc2S(=O)(=O)N([C@@H](C)CO)C[C@@H]1C` gave C diff growth -3.0, T cruzi growth-1 93.5 and Pf Dd2 growth -32.4.
For CCCNC(=O)Nc1ccc2c(c1)C(=O)N(C)[C@@H]1CC[C@H](CC(=O)NCCCN(C)C)O[C@@H]1CO2 the results were C diff growth -1.3, T cruzi growth-1 18.5 and Pf Dd2 growth 4.5.
Screening COc1ccc(NC(=O)N(C)C[C@H]2OCCCC[C@@H](C)Oc3ccc(NS(=O)(=O)c4c(C)noc4C)cc3C(=O)N([C@H](C)CO)C[C@H]2C)cc1 returned C diff growth 4.1, T cruzi growth-1 35.0 and Pf Dd2 growth -29.0.
CC(C)C#Cc1ccc2c(c1)O[C@@H](CN(C)C(=O)c1cccc(F)c1)[C@H](C)CN([C@@H](C)CO)S2(=O)=O was read as C diff growth 12.6, T cruzi growth-1 107.3*, Pf Dd2 growth -63.8, T cruzi growth-2 109.6*, T cruzi growth-3 26.7, NIH3T3 tox 27.1 and 3T3 cytotox 2 60.1*.
Screening CN1C(=O)c2cc(NC(=O)c3cccc(F)c3)ccc2OC[C@H]2O[C@@H](CC(=O)NCC3CCCCC3)CC[C@H]21 returned C diff growth -0.5 and T cruzi growth-1 88.1.
For C[C@H]1CN([C@@H](C)CO)C(=O)c2c(c3ccccc3n2C)-c2ccccc2CO[C@H]1CN(C)C(=O)Nc1ccccc1 the results were T cruzi growth-1 46.9 and Pf Dd2 growth -37.5.
For Cc1ccccc1-c1ccc2c(c1)O[C@@H](CN(C)C(=O)Nc1ccc(C(F)(F)F)cc1)[C@H](C)CN([C@H](C)CO)S2(=O)=O the results were C diff growth 36.3, T cruzi growth-1 100.9*, Pf Dd2 growth -44.8, T cruzi growth-2 92.4, T cruzi growth-3 98.3*, NIH3T3 tox 51.2* and 3T3 cytotox 2 103.7*.
`Cc1noc(C)c1S(=O)(=O)Nc1ccc2c(c1)C(=O)N([C@H](C)CO)C[C@@H](C)[C@H](CN(C)Cc1ccc(C(F)(F)F)cc1)OCCCC[C@@H](C)O2` gave C diff growth 7.8, T cruzi growth-1 106.2*, Pf Dd2 growth -66.6, T cruzi growth-2 88.3, T cruzi growth-3 111.8*, NIH3T3 tox 25.1 and 3T3 cytotox 2 105.4*.

Compound activity as filed in PubChem.
